This is an account of results in PubChem BioAssay AID1508600 (Functional Genomics Laboratory (NCATS/FGL), 2020).

About 3,700 (7%) of roughly 53,000 sequences were called active.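 The calls were made as follows: active = gene knockdowns whose robust z-score for IL-1 alpha signal is at least 2 or at most -2, so actives lie on both sides; inactive = the rest.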 The full list was thinned out, with actives kept by preference.

The nature of the experiment: Components of the Cytosolic LPS Sensing Pathway: Gene Identification via Genome-wide siRNA Screen.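 Also: robust z of the log signal after scaling to non-targeting control siRNA wells of the plate.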 The conditions noted are these: RAW264.7 macrophages, IL-1a HTRF, actives lie on both sides, screened at 100 nM (by protocol), cells primed 5 h with Pam3CSK4 first. In short, it runs like this: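 RAW264.7; siRNA 100 nM final, RNAiMAX, 48h 37 degrees C; Pam3CSK4 5 h; LipidA + TransIT-TKO 24 h; IL-1a HTRF; CellTiter-Glo viability; robust z vs negative-control median.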
On to GGCUGGAUUAUUUUUUCUUTT against Usp4, for which the z-score was 0.921 (inactive).
The figure for GAAGCUGUCCAAGUACGAGTT against Atoh7 is -0.299 (inactive).
With GGGAUUGGCUACGACUUCATT against Cbs, the z-score was 2.06 (active).
The figure for GCUGUUACUCUUAAACAAATT against Pdhx is 0.254 (inactive); for CCUGGAUGCAUGGUUAUUATT against Cyp2ab1 it is 2.69 (active); for GGACACCAUCAAUUGAUUATT against Wdr27 it is -0.127 (inactive).
For the sequence GGUAUUAAGUUCCUGUAAUTT against Ahcyl2, the z-score was -1.62 (inactive).
As to CCAUAUAUUAUGGACCUUATT against Hepacam2, the z-score is -0.576 (inactive).
The figure for GGCUUUUGAGAUUGCUAAATT against Mfap3l is -0.491 (inactive).
As for GGGCAGAAAAUCAUUUGUUTT against Anxa11, the z-score was 0.0839 (inactive).
The figure for CCUCCUAUUUGCUUCAUUUTT against Cytip is -1.32 (inactive).
For GCUACUCUCGCCUGUUACATT against Dcaf12 the value was 0.0053 (inactive); for CGUGGUCUCGGACACUUUCTT against Hcn2, -0.096 (inactive); for CGCAACCUGUCACAUAAUATT against Bmpr2, -0.238 (inactive).
As for CGGCUGUGUGCAUUUAAAGTT against Bmpr2, the z-score is 0.616 (inactive).
As to GGAUGAAAUGAACCUAGAGTT against Sh3pxd2b, the z-score was -2.16 (active).
The figure for CCAUCGGGAUUGACUAUGGTT against Dnajc27 is -0.878 (inactive).
For GGACAUGGUCCUUCCUAAATT against Arl8b the value was 0.944 (inactive).
Regarding GCCGUACCGGAUUUUUUUCTT against Smyd3, the z-score was 4 (active).
For CCGCGUCUGUAUUUGAUAUTT against Sccpdh the value was 1.68 (inactive).
For GCCGUGUGGUAAUAGUGUCTT against Dhrs13 the value was 0.442 (inactive).
For GGCCCUGUUAGUGCUAUACTT against Amh the value was -1.15 (inactive); for GCUGUAAUGCUAAUGACAUTT against Gpr22, 1.23 (inactive); for GGACAGAAAGGUACCCUUATT against Slc30a5, 0.461 (inactive).
Regarding GGAACUAGUUUUUAUACUCTT against Igfbp1, the z-score was 2.23 (active).
The figure for GGCACAUUCAUAGAACAAGTT against Znrd1as is 2.01 (active); for CGCAGGUGAGAGCAAUGUUTT against Lrrn4cl it is -1.35 (inactive); for GGAGAAAAUCAACAAGAUCTT against Ppp2r2c it is -0.437 (inactive).
Consider GGUCUUAUUUUGAAGUGUUTT against Cybb, for which the z-score was 0.013 (inactive).
For GCAUAUCCUAAACACUGUUTT against Pqlc3 the value was -0.966 (inactive).
Consider GGACACACUCUACUUCCCATT against Mrgprg, for which the z-score was -0.196 (inactive).
Consider GGCCUGGAUGAAUGAAAAGTT against Gins4, for which the z-score is 0.665 (inactive).
Regarding GGACUCUUCAGCUUCCAGUTT against Uts2, the z-score was -0.0543 (inactive).
On to GGAGGAAGAAGACUCAGAATT against Prkag2, for which the z-score is 3.46 (active).
Take GGACUUAUCAAGCUGGUUUTT against Rps25: the z-score was -1.48 (inactive).
CCAUAUGAGAAGAUGACACTT against Pdcl2: the z-score was -1.39 (inactive).
The figure for GGAAGCUUUGGGAAACAGUTT against Bmp2 is -0.226 (inactive); for GGACAGCAGUUUUUACUAGTT against Mllt10 it is 0.907 (inactive); for CCUCAUCCUUAGUUGUUUUTT against Ift88 it is -0.15 (inactive).
With GGAGAAAGGUGGUUUGGUATT against Sap30bp, the z-score was -2.85 (active).
On to GGAAAAACUGAAACAGUUUTT against Eif3a, for which the z-score was 1.06 (inactive).
As for GGCGAUACUUGGAAAAAUCTT against Nln, the z-score was -0.508 (inactive).
For GCAGUCCAAAAAAUUCGGUTT against Stox2 the value was -2.15 (active); for GGCUUUUCUGCCAUUUAUGTT against Sox18, 0.23 (inactive); for GGGUGAAUUUCCACCUUAUTT against Sgce, -0.521 (inactive).
On to GGCAAAGCAACAAUAUCUATT against Cct7, for which the z-score was -0.809 (inactive).
The figure for GCAUGCGACUCUGUUCUCGTT against Gtf2a2 is -0.228 (inactive); for GGACCAUGUGAUAAUAUCGTT against Als2 it is -0.599 (inactive).
For CCCAUCCAAGAUUUGAUUUTT against 2310002L09Rik the value was 1.89 (inactive).
Turning to CCUCUGUGAUUUCAUUCUUTT against Hhip, the z-score was -0.991 (inactive).
The figure for GGUAGCAGUUGCUUUAAUATT against Siah2 is 2.65 (active); for GCACCAUGUAUACAAAAGATT against Pcdhb3 it is 0.0679 (inactive).
With GGAGUGUUACUAGAUGUCCTT against Spns3, the z-score was 0.394 (inactive).
Consider CGGACUUGUUUUUUAGUCUTT against Tnrc18, for which the z-score was 0.164 (inactive).
As to GGGAGUUUUUAUAUGGUUUTT against Ybey, the z-score was 1.27 (inactive).
Turning to GCUUUAUGGGAGACAAAGGTT against 1700022I11Rik, the z-score is 2.53 (active).
For GGUGAAGAUAGUAAUACGGTT against Apol7a the value was -1.02 (inactive); for GGACUCACAGAAAUUUCCATT against Slc36a1, -1.53 (inactive); for GGUGCAGAGAAGUGUAACATT against Slc25a21, -1.6 (inactive).
For the sequence GGUGCUCAAAGAAUGCAUUTT against Prkar1b, the z-score was 0.367 (inactive).
Turning to UGGACUUGCUUCUCACAUCTT against Olfr694, the z-score was -2.22 (active).
For CCCACUGGUUUGUUUAAACTT against Hbegf the value was 0.555 (inactive).
Take GGAUAAGUGGUCUGCACUATT against Ube2c: the z-score was -0.412 (inactive).
For GGUAUACAGGAUGUUAAGGTT against Pdlim4 the value was 0.889 (inactive); for CCCAAUGAUCCUAACCAUUTT against Zfp459, -1.08 (inactive); for GGCUUUUGUCAAGCAGCACTT against Ins2, -0.628 (inactive).
For CCCUGAAUAAGGCUGAUCUTT against Krt32 the value was -0.801 (inactive); for GGCAGCAGUUAUUGUGGAUTT against Ly6a, 0.693 (inactive); for GGAUCUUGAUAGACUGAUGTT against Rhox5, 0.362 (inactive).
The figure for GCGAAUCUUGCUUCUGACCTT against H4c8 is -2.13 (active).
As to GGAUGUAACUAGUAACUUUTT against Kcnn3, the z-score is 0.108 (inactive).
For CGAGCACACUUUUGAAGAATT against Gm5089 the value was 1.33 (inactive).
GGAAGUCAAGAUCUCACCUTT against Lrrc25: the z-score is -0.864 (inactive).
For GGAUACUGGCAUGAAAUUGTT against Slc22a2 the value was -0.888 (inactive); for GCAAAACUUGACUACCGCCTT against Bzw1, 2.08 (active).
Take “GGGCCAAUUCUGAAACUUGTT against Il1f5”: the z-score is 0.669 (inactive).
Take GCCACUACUACAUCAAUGUTT against Mall: the z-score was 1.24 (inactive).
The figure for GCCACGAACAUGAUGUACATT against Slco3a1 is 0.229 (inactive).
Turning to GCAUUGGCAGACCCGAGUUTT against Pir, the z-score is 0.238 (inactive).
GCUCUGUCUUCAGGUCAUUTT against Olfr1040: the z-score is -0.0484 (inactive).
As to GGAAGAGGACACAUUAGGCTT against Gtsf1l, the z-score was 0.11 (inactive).
For GCUCGUGUCAGAACCGAUGTT against Rwdd3 the value was 2.39 (active); for GGAACUCUCAAGAGAGAAUTT against Dnajc14, 0.233 (inactive); for GCGGCAAUUCAAAUGAGUCTT against Rnf14, 1.2 (inactive).
The figure for GGCUCUAUGUUUAUAAUGATT against Olfm5 is -2.07 (active).
Take GGCAUUCAAACCUCUCGUGTT against Dcn: the z-score is -0.921 (inactive).
Turning to GGAGAUCAGCUGUCUAAUGTT against Tmem237, the z-score was -0.207 (inactive).
The figure for GCAAAACAUUUCCUGUCUGTT against Zfp316 is -0.555 (inactive).
The figure for GCUACAUGAUUCAGCGGAATT against Itga3 is -1.23 (inactive); for GGAAAGUGUUGUCAAAAGATT against Olfr125 it is -0.386 (inactive).
The figure for GCGGCCUCUUGAAUGAUUCTT against Ccndbp1 is 2.16 (active); for GCCAAGACCUAUGAGUAUATT against Naaladl1 it is 1.33 (inactive).
On to GCCGUUUACCUUAGUCUGUTT against Cyb5rl, for which the z-score is 0.00283 (inactive).
The figure for CCUUUGAUCAAUUCUGAGUTT against Glb1 is -0.554 (inactive); for GCAUCAAAUAGUGGUACCUTT against Lsm14a it is -0.209 (inactive); for CCCACCAGUAAGGAGUUCATT against Dido1 it is -0.177 (inactive).
For the sequence GGGUUUCCAGUACCUCAAUTT against Serpina6, the z-score was -1.28 (inactive).
For CGGCCUGGGUCCCGUGGACTT against Hs3st6 the value was -1.18 (inactive); for GGGUAACACCUCAAGUUCATT against Rhag, 2.33 (active).
The figure for GCAGGGAUCUGGAUUUAAUTT against Arf5 is 3.37 (active).
Consider GGGACAAUAAAACCAACACTT against Ulk4, for which the z-score was -1.04 (inactive).
The figure for GGGCUCGUAAAGAAAGAAGTT against Cep41 is -1.15 (inactive).
For GGGCAAAGACAGUAUUCAATT against B530045E10Rik the value was 0.4 (inactive); for CCACUAUGUUCUCUGGAUATT against Llgl1, -0.218 (inactive); for GGAAAAAGAGCUUUUGGUCTT against Piwil2, 0.528 (inactive).
As to GGUAUAAAGAACUCUGUCATT against Cep78, the z-score was -2.49 (active).
For GGAUGAUGAGCUGAACUUUTT against Mgrn1 the value was -0.897 (inactive).
The figure for GGGCCUGAAAAGACCAUCATT against Olfr124 is -0.424 (inactive).
